# Results taken from ChEMBL document CHEMBL1157539, “Thousands of chemical starting points for antimalarial lead identification” (Nature, 2010).
# System: Plasmodium falciparum
# Test: GSK_TCMDC: Inhibition of Plasmodium falciparum Dd2 in whole red blood cells, using parasite LDH activity as an index of growth. Test compounds present at 2uM
# Format: functional
row,SMILES,Inhibition [%]
1,O=C(O)C(F)(F)F.Oc1ccc(-c2nc3c(N4CCN(Cc5ccccc5)CC4)cccc3n2C2CCNCC2)cc1,7
2,O=C(C=Cc1ccc(Cl)c(Cl)c1)NCCCCCN1CCC(CCCNS(=O)(=O)c2cccc(C(F)(F)F)c2)CC1,59
3,CCCN1CCC(c2c[nH]c3ccc(NC(=O)Nc4cccc(Cl)c4Cl)cc23)CC1,17
4,CNCCNCc1cccc(-c2ccc(-c3nc4cc(C(F)(F)F)ccc4[nH]3)s2)c1.O=C(O)C(F)(F)F,85
5,NC(=O)c1cccc(C(=O)Nc2cccc(-c3csc(-c4nc5ccccc5[nH]4)c3)c2)c1,92
6,Cc1nc(-c2cccc(C(F)(F)F)c2)n2nc(Nc3ccc(OCCN4CCCC4)cc3)ncc12,29
7,COc1ccc(CCN(C)CCOc2ccc(NC(=O)c3ccc([N+](=O)[O-])c4c(=O)c5ccccc5[nH]c34)cc2)cc1OC,25
8,Br.Oc1ccc(CCNCCCCCCNCCc2ccc(Cl)c3ccccc23)cc1O,1
9,CC(C)(C)CCN1CCC(NC(=O)c2ccc(-c3cccc(C(F)(F)F)c3)s2)CC1.O=C(O)C(F)(F)F,88
10,Cc1cc(=O)c(-c2ccc(Oc3ccc(C(F)(F)F)cc3)cc2)c(C)n1O,78
11,Cc1ccc(O)cc1Nc1ccnc2ccc(-c3cccc(CNCCN(C)C)c3)cc12,46
12,COc1cc(NC(=O)C(c2ccc(Cl)cc2)C(C)C)cc(OC)c1OC (stereo unspecified),100
13,CCNc1cc(C(=O)N[C@@H](Cc2ccccc2Cl)[C@H](O)CNC(C)CCCC(C)C)cc(N2CCCCS2(=O)=O)c1.Cl (stereo partly specified),62
14,Cc1ccc(CN2CCCN(Cc3cccc(C(=O)Nc4ccc(C(C)(C)C)cc4)c3)CC2)s1.O=C(O)C(F)(F)F,4
15,O=C(Nc1ccc(C(F)(F)F)cc1)NC1CCN(c2ccnc3cc(Cl)ccc23)C1.O=C(O)C(F)(F)F (stereo unspecified),99
16,CC(C)NCc1cccc(-c2ccc(NC(=O)c3ccc(F)cc3)cc2)c1.O=C(O)C(F)(F)F,3

row,SMILES,Inhibition [%]
1,CCNCc1ccc(-c2cccc(-c3nc4ccccc4[nH]3)c2)cc1.O=C(O)C(F)(F)F,18
2,N#Cc1ccc(CN2CCC(Oc3ccc(NC(=O)c4ccccc4)cc3Cl)CC2)cc1.O=C(O)C(F)(F)F,65
3,CN(C)Cc1c(O)ccc2[nH]c(-c3ccc(OC(F)(F)F)cc3)nc12,97
4,Cn1nccc1C(=O)NCCNCc1cccc(-c2cccc(-c3nc4cc(F)ccc4[nH]3)c2)c1.O=C(O)C(F)(F)F,7
5,COc1ccc2[nH]c(/C=C/c3cccc4ccc(C)nc34)nc2c1,77
6,Cc1nc2sccn2c1C(=O)NCCc1ccccc1Cl,1
7,Cc1cc(NC(=O)c2coc3cc(F)c(N4CC(C)N(C)C(C)C4)cc23)cnc1-c1ccc(C#N)cc1.Cl (stereo unspecified),71
8,O=C(N[C@H]1CCN(Cc2ccc(OC3CCN(Cc4ccccc4)CC3)cc2)C1)c1ccc(Cl)c(Cl)c1.O=C(O)C(F)(F)F,6
9,COc1ccc(-c2cccc(NC(=O)c3cccc(F)c3)c2)cc1CN1CCCN(C)CC1.O=C(O)C(F)(F)F,78
10,CCN(CCCN1CCCCC1)c1cc(C)nc(Nc2cccc(C(F)(F)F)c2C)n1.O=C(O)C(F)(F)F,37
11,CCn1cc(CN2CCCC(C(=O)Nc3ccc(-c4nc5ccccc5[nH]4)cc3)C2)c(C)n1 (stereo unspecified),28
12,Cc1cc(C(=O)Nc2ccc3c(ccn3C3CCCN(Cc4ccc(C(F)(F)F)cc4F)CC3)c2)no1 (stereo unspecified),95
13,CCNCc1cccc(-c2ccc3ccnc(N)c3c2)c1,98
14,CCOCCCNc1ncc(-c2ccsc2)c(-c2nc(C)cs2)n1,83
15,O=C(NCc1cccc(F)c1)Nc1ccc(-c2cccc(-c3nc4ccccc4[nH]3)c2)cc1,2

# System: HepG2
# Test: GSK_TCMDC: Percent inhibition of human HepG2 cell line. Test compounds present at 10uM.
# Format: functional
row,SMILES,Inhibition [%]
1,O=C(/C=C/c1ccc(Cl)c(Cl)c1)N1CCC(CN2CCC(Cc3nc4ccccc4[nH]3)CC2)CC1,34
2,CCc1cc(NC(=O)Nc2ccnc3ccccc23)ccc1OC.Cl,0
3,COc1cc2nc(NCC3CCN(C(=O)c4ccc(-c5ccc(C(=O)N(C)C)cc5C)cc4)CC3)nc(N)c2cc1OC,2
4,N#CCOc1c(C2CCN(CCCCNC(=O)c3ccc(-c4ccc(C(F)(F)F)cc4)cc3)CC2)ccc2c1CCCC2,59
5,Oc1ccc(-c2cc(-c3ccc(O)cc3)nc(-c3ccccc3)n2)cc1,0
6,O=C(Nc1ccc(-c2nc3ccccc3[nH]2)cc1)C1CCCN(CC2CC2)C1 (stereo unspecified),6
7,CCc1c[nH]c2c(N3CCCC3=O)cc(C(=O)N[C@@H](Cc3ccccc3)[C@H](O)CNC(C)(C)c3cccc(OC)c3)cc12,0
8,Cc1[nH]c(C)c(-c2ccc(OCc3cccc(C(F)(F)F)c3)nc2)c(=O)c1Br,37
9,Cn1c(NC(=O)CCCCCNC(=O)c2ccc(O)c(-c3ccc(Cl)c(Cl)c3)c2)nc2ccccc21,0
10,O=C(O)C(F)(F)F.Oc1ccc(-c2nc3c(N4CCN(Cc5ccccc5)CC4)cccc3n2C2CCNCC2)cc1,0
11,O=C(C=Cc1ccc(Cl)c(Cl)c1)NCCCCCN1CCC(CCCNS(=O)(=O)c2cccc(C(F)(F)F)c2)CC1,99
12,CCCN1CCC(c2c[nH]c3ccc(NC(=O)Nc4cccc(Cl)c4Cl)cc23)CC1,30
13,CNCCNCc1cccc(-c2ccc(-c3nc4cc(C(F)(F)F)ccc4[nH]3)s2)c1.O=C(O)C(F)(F)F,31
14,NC(=O)c1cccc(C(=O)Nc2cccc(-c3csc(-c4nc5ccccc5[nH]4)c3)c2)c1,16
15,Cc1nc(-c2cccc(C(F)(F)F)c2)n2nc(Nc3ccc(OCCN4CCCC4)cc3)ncc12,30
16,COc1ccc(CCN(C)CCOc2ccc(NC(=O)c3ccc([N+](=O)[O-])c4c(=O)c5ccccc5[nH]c34)cc2)cc1OC,38
17,Br.Oc1ccc(CCNCCCCCCNCCc2ccc(Cl)c3ccccc23)cc1O,22
18,CC(C)(C)CCN1CCC(NC(=O)c2ccc(-c3cccc(C(F)(F)F)c3)s2)CC1.O=C(O)C(F)(F)F,95
19,Cc1cc(=O)c(-c2ccc(Oc3ccc(C(F)(F)F)cc3)cc2)c(C)n1O,18
20,Cc1ccc(O)cc1Nc1ccnc2ccc(-c3cccc(CNCCN(C)C)c3)cc12,0

row,SMILES,Inhibition [%]
1,COc1cc(NC(=O)C(c2ccc(Cl)cc2)C(C)C)cc(OC)c1OC (stereo unspecified),10
2,CCNc1cc(C(=O)N[C@@H](Cc2ccccc2Cl)[C@H](O)CNC(C)CCCC(C)C)cc(N2CCCCS2(=O)=O)c1.Cl (stereo partly specified),12
3,Cc1ccc(CN2CCCN(Cc3cccc(C(=O)Nc4ccc(C(C)(C)C)cc4)c3)CC2)s1.O=C(O)C(F)(F)F,31
4,O=C(Nc1ccc(C(F)(F)F)cc1)NC1CCN(c2ccnc3cc(Cl)ccc23)C1.O=C(O)C(F)(F)F (stereo unspecified),20
5,CC(C)NCc1cccc(-c2ccc(NC(=O)c3ccc(F)cc3)cc2)c1.O=C(O)C(F)(F)F,7
6,CCNCc1ccc(-c2cccc(-c3nc4ccccc4[nH]3)c2)cc1.O=C(O)C(F)(F)F,26
7,N#Cc1ccc(CN2CCC(Oc3ccc(NC(=O)c4ccccc4)cc3Cl)CC2)cc1.O=C(O)C(F)(F)F,21
8,CN(C)Cc1c(O)ccc2[nH]c(-c3ccc(OC(F)(F)F)cc3)nc12,24
9,Cn1nccc1C(=O)NCCNCc1cccc(-c2cccc(-c3nc4cc(F)ccc4[nH]3)c2)c1.O=C(O)C(F)(F)F,38
10,COc1ccc2[nH]c(/C=C/c3cccc4ccc(C)nc34)nc2c1,25
11,Cc1nc2sccn2c1C(=O)NCCc1ccccc1Cl,6
12,Cc1cc(NC(=O)c2coc3cc(F)c(N4CC(C)N(C)C(C)C4)cc23)cnc1-c1ccc(C#N)cc1.Cl (stereo unspecified),35
13,O=C(N[C@H]1CCN(Cc2ccc(OC3CCN(Cc4ccccc4)CC3)cc2)C1)c1ccc(Cl)c(Cl)c1.O=C(O)C(F)(F)F,37
14,COc1ccc(-c2cccc(NC(=O)c3cccc(F)c3)c2)cc1CN1CCCN(C)CC1.O=C(O)C(F)(F)F,42
15,CCN(CCCN1CCCCC1)c1cc(C)nc(Nc2cccc(C(F)(F)F)c2C)n1.O=C(O)C(F)(F)F,57
16,CCn1cc(CN2CCCC(C(=O)Nc3ccc(-c4nc5ccccc5[nH]4)cc3)C2)c(C)n1 (stereo unspecified),22
17,Cc1cc(C(=O)Nc2ccc3c(ccn3C3CCCN(Cc4ccc(C(F)(F)F)cc4F)CC3)c2)no1 (stereo unspecified),19
18,CCNCc1cccc(-c2ccc3ccnc(N)c3c2)c1,17
19,CCOCCCNc1ncc(-c2ccsc2)c(-c2nc(C)cs2)n1,0
20,O=C(NCc1cccc(F)c1)Nc1ccc(-c2cccc(-c3nc4ccccc4[nH]3)c2)cc1,14
